Bioassay records deposited in PubChem by National Center for Advancing Translational Sciences (NCATS).
Only some compounds are listed: those with a hit (about 3.2% of all), similar ones and a draw of the others.
Tau fluor counter: counter-screen for tau fibril formation inhibitors; AID 1463; Potency, µM (top dose mostly 57.7 µM), inactives show top-dose activity change, negative = decrease; actives 0.93% (n = 280,000); tau K18 P301L Alexa594 fluorescence, heparin fibrillization; note: nearly all actives have a fitted effect of over 55% in size
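Human tau K18 P301L (15 uM unlabeled, 0.24 uM Alexa 594-labeled) in 100 mM sodium acetate pH 7 with 20 uM heparin, 6 hr at 37 C. ThT 30 uM added, 1 hr ambient; Alexa 594 FP and total fluorescence read at 555/632 nm.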
TRb-SRC2 inh: TRbeta-SRC2 interaction inhibition; P10828; TRbeta-SRC2 peptide binding, fluorescence polarization; receptor liganded with 1 µM T3; Potency, µM (highest dose often 106 µM), for inactives: top-dose activity change, negative = inhibition, actives largely listed as inhibitors; actives 0.065% (n = 280,000); AID 1469;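 note: plate controls were bound peptide for no effect and peptide without receptor for full effect; nearly all actives have a fitted effect of over 50% in size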
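Fluorescence polarization of 20 nM Texas Red SRC2 peptide (20-aa NR interaction domain) bound to 0.6 uM human TRb ligand-binding domain, with 1 uM T3, after 5 hr at ambient temperature; inhibition seen as decreased polarization.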
TR SRC2 fluor cs: alters Texas Red total fluorescence, flagging assay interference; TRb/SRC2 Texas Red total fluorescence interference; Potency, µM (doses to about 106 µM), for inactives: top-dose fluorescence change, negative = quenching; actives 0.29% (n = 280,000); AID 1479; active = well fitted curve in either direction with a large enough effect; inconclusive = small, poorly fitted or top-dose-only effect
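Human TRb ligand-binding domain at 0.6 uM with 20 nM Texas Red SRC2 peptide in Tris buffer containing 1 uM T3 and 5% DMSO, incubated with compound 5 h at ambient temperature. Total fluorescence (555/632 nm) calculated as parallel + 2 × perpendicular.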
Tau FP inhib: tau fibrillization inhibition (FP). P10636. K18 P301L tau heparin fibrillization, Alexa594 FP, 6 h. Potency, µM (titrated, usually from 57.7 µM), inactives show at the top dose activity, negative = inhibition, most hits filed as inhibitors. actives 0.39% (n = 280,000). AID 1468; note: nearly all actives have a fitted effect of over 55% in size
Target sequence (P10636 561-689 P618L limits assumed): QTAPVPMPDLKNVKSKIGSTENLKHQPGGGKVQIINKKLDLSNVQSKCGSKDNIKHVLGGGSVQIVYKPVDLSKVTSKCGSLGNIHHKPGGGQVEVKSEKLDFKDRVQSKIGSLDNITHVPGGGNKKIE
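Quantitative HTS format: compounds meet 15 uM recombinant K18 P301L tau and Alexa 594-tau tracer in 100 mM sodium acetate pH 7; 20 uM heparin triggers fibrillization at 37 C over 6 hr; FP gives the signal.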
Tau fibril ThT: blocks human tau fibril formation measured by thioflavin T. recombinant tau K18 P301L (four-repeat tau fragment), heparin-induced fibrillization, ThT fluorescence. Potency, µM (top dose mostly 57.4 µM), for inactives: at the highest dose activity, negative = inhibition, hits mostly inhibitors. actives 2.1% (n = 270,000); note: nearly all actives have a fitted effect of over 55% in size
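In this qHTS, human K18 P301L tau is incubated with compound and heparin for 6 hr at 37 C, and Thioflavin T fluorescence then reports fibril load.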
GoLoco inh red: RGS12 GoLoco-Gai1 interaction inhibition | actives 0.44% (n = 230,000) | Gai1:RGS12 GoLoco peptide FP, rhodamine, 10 min | P63096 | Potency, µM (titrated, usually from 61.6 µM), without a hit: at the highest dose activity, negative = inhibition, actives largely listed as inhibitors | AID 880; active = well fitted inhibition curve with a large enough effect, not every such curve was filed as active; inactive = no such curve, though single readings can be large or run the other way; note: nearly all actives have a fitted effect of over 30% in size
Target sequence (P63096 whole entry, looked up): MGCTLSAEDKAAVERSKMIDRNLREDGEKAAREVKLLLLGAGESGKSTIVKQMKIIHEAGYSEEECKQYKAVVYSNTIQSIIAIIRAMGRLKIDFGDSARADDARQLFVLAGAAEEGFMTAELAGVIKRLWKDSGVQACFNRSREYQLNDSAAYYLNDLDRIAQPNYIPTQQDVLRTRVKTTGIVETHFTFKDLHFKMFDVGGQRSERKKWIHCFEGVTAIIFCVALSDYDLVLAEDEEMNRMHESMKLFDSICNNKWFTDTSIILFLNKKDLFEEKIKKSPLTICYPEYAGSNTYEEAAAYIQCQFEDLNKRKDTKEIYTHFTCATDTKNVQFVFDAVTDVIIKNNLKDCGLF
* marks the source's active call; other numbers are inactive results; ? = inconclusive; · = not tested or not shown; ! = a repeat was not active; [ ] = dose if it differs, or a comment. Unless noted, calls come from the whole dose curve; as a rule, active = well fitted curve in the direction sought with a large enough effect; inconclusive = small, poorly fitted or top-dose-only effect, or another doubt; inactive = no such curve, though single readings can be large; an effect the other way counts as inactive or inconclusive. Unless noted, % is set by controls: 0 for no effect and ±100 for the full control effect; potency is the fitted concentration of half-maximal effect.

SMILES	Tau fluor counter	TRb-SRC2 inh	TR SRC2 fluor cs	Tau FP inhib	Tau fibril ThT	GoLoco inh red
O=C(O)C1C2CCC(O2)C1C(=O)Nc1ccc(O)cc1 (stereo not drawn)	-8%	2%	-6%	6%	12%	16µM*
CC1CCC2C(=O)N3C(CCC(C)[C@H]3c3ccccc3Br)C(=O)N2C1c1ccccc1Br (stereo partly drawn)	-2%[11.6 µM]	6%[11.2 µM]	-7%[11.2 µM]	-13%[11.6 µM]	0%[11.5 µM]	·
Cc1c(C(=O)N2CCC(C)CC2)c(S(=O)(=O)N(Cc2ccccc2)C(C)(C)C)c(C)n1C	-9%	2%	-1%	9%	-15%	·
O=C1NN(c2ccc(Cl)c(Cl)c2)C(=O)/C1=C/c1cccc(OC(=O)c2cccs2)c1	?	7%	-14%	?	16µM*	17%
O=C(CSc1nnc(Cc2csc(Nc3cccc(Cl)c3)n2)o1)N1CCc2ccccc21	7.1µM*[quencher]	3%	-4%	6%	?	2%
COCC(=O)NCCSc1c(C)[nH]c2ccccc12	5%	-29%	0%	2%	2%	-1%
COc1ccc(NC(=O)CN(C)S(=O)(=O)c2ccc3[nH]c4c(c3c2)CCCC4)cc1OC	?	0%	0%	15%	-15%	·
COc1ccc2c(c1)[nH]c1c(=O)n(N)cnc12	-5%	-1%	-1%	-5%	-1%	14%
COc1ccc(OC)c(Nc2nc(-c3ccc(C)cc3)nc3ccccc23)c1	?	5%	-2%	-13%	1%	·
COc1cc(OC)c(NC(=O)C2CCCN(c3ncnc4c3nc3n4CCCCC3)C2)cc1Cl (stereo not drawn)	-14%	-8%	18µM*[quencher]	5%	?	·
CCOc1ccc2nc(N3CCCC(C(=O)NCCc4ccc(OCC)c(OCC)c4)C3)sc2c1 (stereo not drawn)	-24%	1%	4%	12%	?	·
O=C(NCc1ccccc1)C1(C(F)(F)F)C/C(=C\Cc2ccccc2)CCCO1 (stereo not drawn)	·	1%	-1%	·	·	·
COc1ccc2nc(N3C(=O)/C(=C/c4ccccc4)NC3=S)sc2c1	?	-2%[53 µM]	-2%[53 µM]	-3%	4µM*	192%
Cc1ccccc1N=Nc1ccc(N=Nc2c(O)ccc3ccccc23)c(C)c1	·	-1%	0%	·	·	-2%
C/C(=C1/C(=O)N(c2ccc([N+](=O)[O-])cc2)N=C1c1ccccc1)N(C)C	?	3%	-3%	-3%	?	3%
Cc1ccccc1NS(=O)(=O)c1cc(C(=O)Nc2cccc([N+](=O)[O-])c2)ccc1C	14µM*[quencher]	6%	-3%	-13%	?	4%
C/C(C[n+]1ccccc1)=N\N=C(N)N	·	·	·	·	·	15%[14.2 µM]
O=[N+]([O-])c1ccc(/C=N/n2cnc3ccccc32)s1	25µM*[quencher]	6%	-2%	-12%	14µM*	-2%
O=C(Nc1ccc(Cl)c(Cl)c1)Nc1ccc(Br)cc1F	?	6%	-19%	7.1µM*	?	7%
Cc1ccc(C(=O)/C=C/c2ccc3c(c2)OCCO3)c(O)c1	-23%	4%	-1%	7%	6.3µM*	5%
COc1ccc(Nc2nc(-c3cccs3)nc3ccccc23)cc1	10µM*[quencher]	9%	-4%	15%	?	9%
Cc1ccc(/C=C/C(=O)c2ccccc(=O)c2O)c(C)c1	-10%	-12%	0%	-4%	?	3%
COC(=O)c1c(-c2cccs2)csc1NC(=O)COc1c(C)ccc(C)c1C	-19%	-2%	-4%	?	20µM*	·
O=C(CNc1cccc2ccccc12)c1ccc([N+](=O)[O-])cc1	?	1%	-1%	?	14µM*	-4%
Cc1cc(C)c2c(CC(=O)Nc3nnc(C(C)C)s3)coc2c1	-7%	1%	-11%	-3%	2%	·
SMILES	Tau fluor counter	TRb-SRC2 inh	TR SRC2 fluor cs	Tau FP inhib	Tau fibril ThT	GoLoco inh red
O=S(=O)(c1ccc(NC(=S)N/N=C/c2ccc(Oc3ccccc3)cc2)cc1)N1CCOCC1	-10%	-3%	3%	1%	4%	2%
Cc1ccc(C)c(CSc2cn(CCNC(=O)c3ccccc3F)c3ccccc23)c1	?	9%	2%	-1%	?	·
CC/C=C\C/C=C\C/C=C\C/C=C\C/C=C\CCCCCC(=O)O	-1%	-4%	-5%	2%	-3%	-2%
Nc1ccc(Oc2ccc3nc(-c4ccccc4)c(-c4ccccc4)nc3c2)cc1	14µM*[quencher]	-13%	-1%	11%	-9%	6%
CC1=C(C#N)C(c2ccccc2)C2=C(N1)c1ccccc1C2=O (stereo not drawn)	25µM*[quencher]	0%	-2%	-12%	13µM*	6%
O=C1CCNc2c(Cl)cccc21	-4%	-2%	-5%	?	-4%	4.5µM*
CCCCCn1c(=O)c(C(=O)c2ccccc2)nc2ccccc21	-18%	-20%	0%	-1%	-15%	-3%
C/C(=N\Nc1nc2ccccc2s1)c1ccc(Br)s1	11µM*[quencher]	-3%	-4%	?	?	3%
C[N+](C)(C)CCCCCC(=O)/C=N/O	-3%	2%	-2%	-1%	0%	2.5µM*
COc1cccc(-c2nc(SCC(=O)NCC3CCCO3)c(-c3ccc(F)cc3)[nH]2)c1 (stereo not drawn)	?	-3%	-4%	16%	-13%	·
CC(=O)OC/C=C(C)/C=C/C=C(C)/C=C/C1=C(C)CCCC1(C)C	-10%	2%	0%	?	?	-9%
CN(C)c1ccc(SC#N)cc1	?	7%	-1%	?	10µM*	1%
COc1ccc(-c2[nH]c(-c3cccc(OC)c3)nc2SCC(=O)NC2CCCC2)cc1	13µM*![quencher]	0%	-5%	?	?	21%
COc1ccc(Cl)cc1N=Nc1ncc[nH]1	-19%	9%	-3%	-13%	13µM*	8%
NS(=O)(=O)c1ccc(N/N=C/c2cn(-c3ccccc3)nc2-c2ccccc2)c([N+](=O)[O-])c1	18µM*[quencher]	5%	3%	4%	16µM*	15%
